According to PubChem BioAssay AID2401 (Southern Research Specialized Biocontainment Screening …, 2010):
Hit rate of the full screen: of about 2,200 compounds, about 530 (24%) were called active.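 Rule for the calls: active = inhibition above a set limit at one or more concentrations of the dose series; inactive = inhibition under that limit at every dose.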 The list is a sample of the results. Measured potencies and affinities stand elsewhere.

experiment: nmpC-GFP reporter counter-screen in S. Typhimurium, dose response, counter-screen for PhoP regulon inhibitor project, Salmonella Typhimurium, GFP fluorescence (AID 2401); details: 4 h; series mostly up to 150 µM;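 note: S. typhimurium with Mg-insensitive nmpC-GFP reporter grown at 10 µM Mg2+; drop in reporter fluorescence reflects general culture growth inhibition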

Structure (SMILES) | outcome
Cc1ccccc1-n1c(=O)c2ccccc2n2cnnc12 | inactive
CCCn1nnc(NC(=O)c2ccc(Br)o2)n1 | inactive
Cc1ccc(NC(=O)COc2ncnc3c(Cl)cc(Cl)cc23)cc1[N+](=O)[O-] | inactive
O=C(NCc1cccnc1)c1ccc(Cl)cc1[N+](=O)[O-] | inactive
Cc1cc([N+](=O)[O-])cc2ncccc12 | inactive
CC1(C)CC(=O)C2=C(C1)N(c1ccc(F)cc1)C(N)=C(C#N)C2c1cccs1 (stereo unspecified) | inactive
CCn1c(=O)c(=O)[nH]c2cc(C(=O)NCC3CCCCC3)ccc21 | inactive
O=c1c2c([nH]c3ccccc13)CCCCC2 | inactive
Cc1cc(NC(=O)c2ccco2)ccc1-n1cnnn1 | inactive
c1ccc(CSc2nnc(-c3ccncc3)o2)cc1 | inactive
O=C1Nc2ccc(F)cc2C12SCCS2 | inactive
CC(=S)c1c(C)cc2cc(C)ccn12 | inactive
COc1ccc(N=c2cc(-c3ccc(OC)cc3)oc3ccccc23)cc1 | inactive
CN1C(=S)N(c2ccccc2)C(=O)/C1=C/c1ccco1 | inactive
CCn1c(SCc2ccc(F)cc2)nc2ccccc2c1=O | inactive
COC(=O)c1ccc(CSc2nnnn2-c2ccccc2)o1 | inactive
CCOc1ccc(CNc2ccc(N3CCCC3)cc2)cc1 | inactive
Cc1cccc(Nc2nc(N)nc(CN3CCN(c4ccccc4)CC3)n2)c1 | inactive
CCOC(=O)c1cnc2ccccc2c1Nc1ccc2c(c1)OCCO2 | inactive
Nc1ccc(Nc2ccccc2)c(Cl)c1 | inactive
CCc1ccc(Nc2nc(N)nc(CSc3nc4ccccc4s3)n2)cc1 | inactive
CCOc1ccc(Nc2nc(NCCN3CCOCC3)nc(OC)n2)cc1 | inactive
C=CCN=C(NC#N)SCc1ccccc1Cl | inactive
Cc1ccc(NC(=O)C2CC(=O)NC(N3CCCCC3)=N2)cc1Cl (stereo unspecified) | inactive

Structure (SMILES) | outcome
COC(=O)N1CCN(c2ccc(Cl)c(Cl)c2)CC1 | inactive
O=C(COc1ncnc2sccc12)N1CCN(S(=O)(=O)c2ccc(Cl)cc2)CC1 | inactive
CC1CCN(C(c2cc3cc4c(cc3[nH]c2=O)OCO4)c2nnnn2CC2CCCO2)CC1 (stereo unspecified) | inactive
CCOC(=O)C[n+]1c(C)sc2ccc(OC)cc21 | inactive
COc1ccc(C)cc1Nc1nc(-c2c(C)[nH]c3ccccc23)cs1 | inactive
CCOC(=O)c1c(N)ssc1=S | inactive
O=c1[nH]c(NCc2ccco2)nnc1Cc1ccccc1Cl | inactive
N/C(=N\OC(=O)c1ccc(F)cc1)c1nonc1N | inactive
O=C(c1ccccc1)N1CCN(c2ccc([N+](=O)[O-])c(NCc3ccco3)c2)CC1 | inactive
O=C(NC(=Nc1ccccc1)N1CCOCC1)Nc1ccccc1 | inactive
COc1ccc(C(=O)On2c(-c3ccc(Br)cc3)nc3ccccc3c2=O)cc1 | inactive
Cc1cc(-c2csc(N)n2)c(C)n1-c1ccccc1 | inactive
N#CC1=C(N)N=C(SCc2cccc3ccccc23)C(C(N)=O)C12CCCCC2 (stereo unspecified) | inactive
CCCCC1CCC(C(=O)Nc2ccccc2)CC1 (stereo unspecified) | inactive
Cc1ccc(CCNC(=O)C2CCCN(S(=O)(=O)c3c(C)noc3C)C2)cc1 (stereo unspecified) | inactive
c1ccc2c(c1)ncn2CCCCOc1ccc2c(c1)CCC2 | inactive
O=C(c1ccc(CSc2nc3ccncc3[nH]2)cc1)N1CCN(c2cccc(Cl)c2)CC1 | inactive
CC(=O)N1N=C(c2ccco2)CC1c1ccc(Br)cc1 (stereo unspecified) | inactive
OCCCNc1nc(-c2ccc(Cl)cc2)nnc1-c1ccc(Br)cc1 | inactive
CC(C)[C@@H]1CC[C@@H](C)C[C@H]1OC(=O)C[n+]1cc(-c2ccc(Cl)cc2)n2c1CCCCC2 | inactive
COc1ccc(-n2c(CNc3ccc(C)cc3)nnc2SCc2ccccc2)cc1 | inactive
Cn1cc(-c2nnnn2-c2cccc(C(F)(F)F)c2)c(C(F)(F)F)n1 | inactive
CCn1c(CNC(=O)c2cccc(C)c2)nc2ccccc21 | inactive
COc1ccccc1-c1c(C#N)c(N)nc2c1CCc1ccccc1-2 | inactive

Structure (SMILES) | outcome
O=c1cc(Cc2ccccc2)[nH]c(=S)[nH]1 | inactive
CCOC(=O)Cc1ccc(NS(=O)(=O)c2ccc(SC)cc2)cc1 | inactive
NC1=NC(=Nc2cccc(Cl)c2)c2ccccc21 | inactive
C#CCOc1ccc(/C=C2\SC(=S)N(Cc3cccnc3)C2=O)cc1 | inactive
COCCNC(=O)c1ccc(C(=O)NCCOC)s1 | inactive
CC(Nc1ccc(Br)cn1)c1cc(Cl)ccc1O (stereo unspecified) | inactive
COc1cc([N+](=O)[O-])cc(/C=N/NC(=O)c2cccnc2)c1O | inactive
COc1ccc(/C=N/NC(=O)c2ccc3c(c2)OCCO3)cc1[N+](=O)[O-] | inactive
O=C(Nc1cc(C(F)(F)F)ccc1N1CCOCC1)c1ccc(Br)o1 | inactive
Cc1nc(N2CCN(Cc3ccc4c(c3)OCO4)CC2)nc2c1C(=O)CC(c1ccco1)C2 (stereo unspecified) | inactive
CC1CCN(S(=O)(=O)c2cccc(C(=O)N(C)C3CCS(=O)(=O)C3)c2)CC1 (stereo unspecified) | inactive
CN1c2ccccc2C(O)=C(C(=O)Nc2ccccc2)S1(=O)=O | inactive
O=C(N/N=C/c1ccc(F)cc1)c1cc(-c2ccco2)nc2ccccc12 | inactive
COC(=O)C1=C(C)N(C)C(=O)/C1=C\c1ccco1 | inactive
O=C(COc1ccccc1)NC(=S)Nc1ccc2c3c(cccc13)CC2 | inactive
Cc1ccc(C(=O)CSc2ncnc3sc4c(c23)CCCC4)cc1 | inactive
COc1ccc(N2CCN(C(=O)CN(c3cccc(Br)c3)S(C)(=O)=O)CC2)cc1 | inactive
O=C(/C=C/c1ccco1)Oc1cc(Br)cc(/C=N/NC(=O)c2ccccc2O)c1 | inactive
CCN1CCN(C(=O)c2ccc3c(=O)n(Cc4ccccc4OC)c(=S)[nH]c3c2)CC1 | inactive
Cc1cc(C)nc(Nc2ccc(N3CCCC3)cc2)n1 | inactive
O=C(NCCc1ccccc1)c1ccc2nc(-c3ccco3)c(-c3ccco3)nc2c1 | inactive
Clc1ccc(OCCn2ccnc2)c(Br)c1 | inactive
O=C(NC1CCN(C(=O)N2c3ccccc3Sc3ccccc32)CC1)c1ccco1 | inactive
CCn1c2ccccc2c2cc(C3N=C(N)Nc4nc5ccccc5n43)ccc21 (stereo unspecified) | inactive

Structure (SMILES) | outcome
O=C(CN1CCN(c2ccccn2)CC1)Nc1ccc(Oc2ccccc2)cc1 | inactive
COc1ccc(OC)c(C2=Nn3c(nnc3-c3cc(OC)c(OC)c(OC)c3)SC2)c1 | inactive
O=C1CCCc2nc(N3CCN(Cc4ccccc4)CC3)ncc21 | inactive
COc1ccc(Nc2sc(C(=O)Nc3cccc(Cl)c3)c(N)c2C(=O)Nc2ccccc2OC)cc1 | inactive
O=S(=O)(c1ccc(F)c2ccccc12)N1CCCCC1 | inactive
Cn1ccnc1SCC(=O)Nc1sccc1C#N | inactive
Cn1cc(C(CC(=O)O)C(=O)O)c2ccccc21 (stereo unspecified) | inactive
c1ccc2c(N3CCCCCC3)nc(-c3ccncc3)nc2c1 | inactive
CCOC(=O)c1cnc2ccc(OCC)cc2c1N1CCN(c2ccccc2)CC1 | inactive
Cc1ccc(NC(=O)CCCSc2nc3ccccc3[nH]2)cc1 | inactive
CCN(CCO)Cc1csc2ccccc12 | inactive
CC(C)CCNC(=O)C12CN(Cc3ccccc3)CC1C(c1cccc([N+](=O)[O-])c1)=NO2 (stereo unspecified) | inactive
CCCn1c(NCc2c[nH]c3ccccc23)nc2ccccc21 | inactive
COc1ccc(-c2cc(C(=O)Nc3ccc(S(=O)(=O)Nc4ncccn4)cc3)c3ccccc3n2)cc1 | inactive
Nc1nc(C2CCCCC2)cs1 | inactive
Clc1ccc(-n2ncc3c(NCc4cccs4)ncnc32)cc1 | inactive
CC(C)Cc1nc2ccc(N)cc2[nH]1 | inactive
COc1cccc(-c2nnc3sc(-c4ccc(C)cc4)nn23)c1 | inactive
Cc1nc2c(C(=O)NCCC(C)C)c[nH]n2c(=O)c1Cc1ccccc1F | inactive
CC(C)(C)NC(=O)CSc1nnc(-c2ccncc2)o1 | inactive
CCCCCCC(=O)N(O)C1CC(=O)N(c2ccc(C)cc2)C1=O (stereo unspecified) | inactive
O=C(c1ccco1)[C@@H]1[C@@H]2C(=O)N(c3ccc(F)cc3)C(=O)[C@@H]2[C@H]2C=Cc3ccccc3N21 | inactive
CCC(=O)NC1=C(NC(C)c2ccccc2)C(=O)c2ccccc2C1=O (stereo unspecified) | inactive
O=S(=O)(c1ccc(NC(=S)Nc2ccc3c(c2)OCO3)cc1)N1CCOCC1 | inactive

Structure (SMILES) | outcome
Nc1ccc(N(c2ccccc2)c2ccc(N)cc2)cc1 | inactive
CSc1nsc(SCC(=O)Nc2ccc(C(C)=O)cc2)n1 | inactive
O=C(Cc1cccs1)N(c1ccccc1)C1C=CS(=O)(=O)C1 (stereo unspecified) | inactive
O=C(OCC(=O)c1ccc(S(=O)(=O)N2CCCC2)cc1)C1=COCCO1 | inactive
NNC(=S)Nc1ccc(Cl)cc1 | inactive
COc1ccc2cc(C#N)c(NC(C)C)nc2c1 | inactive
NC(=S)c1cc2ccc(O)cc2oc1=O | inactive
Cc1ccc(NC(=S)NCCc2ccccc2)c(C)c1 | inactive
CNC(=O)CSc1nnc(-c2cccnc2)n1CCc1ccccc1 | inactive
COc1nc(N(c2ccccc2)c2ccccc2)nc(-n2ccnc2)n1 | inactive
COc1cc(CNc2ccc(CNc3ncn[nH]3)cc2)ccc1OCc1ccccc1 | inactive
CCc1cccc(NC(=O)CCCSc2nc3ccccc3[nH]2)c1 | inactive
CC(C)Nc1cc(C(F)(F)F)nc(-c2ccccn2)n1 | inactive
O=C1c2ccccc2C(=O)N1Cc1nc(-c2ccccn2)no1 | inactive
S=c1nc(-c2ccccc2)oc2c1CCCC2 | inactive
c1ccc(-c2ncnc3nc4n(c23)CCC4)cc1 | inactive
O=C(Nc1cccc2ccccc12)OC1C=CS(=O)(=O)C1 (stereo unspecified) | inactive
Cc1cccc(-n2c(SCC(N)=O)nc3c(c2=O)C2(CCCC2)Cc2ccccc2-3)c1 | inactive
COc1ccc(Nc2nc(-c3cccc([N+](=O)[O-])c3)nc3ccccc23)cc1 | inactive
C=CCSc1nnc(-c2ccc(Cl)cc2Cl)o1 | inactive
